Screening data deposited in PubChem by National Center for Advancing Translational Sciences (NCATS).
HP1b chromo inh: inhibitors of HP1-beta chromodomain binding to methylated histone tails; AlphaScreen HP1-beta / biotin-H3K9me3 peptide binding; 0.56% of 390,000 active; Potency, µM (highest dose often 114 µM), for inactives: at the top dose activity change, negative = inhibition, most hits filed as inhibitors; further: potency means the concentration at half of the fitted maximal effect; nearly all actives have a fitted effect of over 70% in size
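Compound inhibition of the preformed complex between 50 nM HP1-beta and 50 nM biotinylated H3K9me3 peptide was read by AlphaScreen. Buffer was PBS pH 7.4 with 0.01% Tween-20. Incubations ran 30 min at room temperature, with 10 ug/mL donor/acceptor beads.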
JMJD2A Tudor inh: inhibitors of human JMJD2A Tudor domain | O75164 | 4.4% of 390,000 active | AlphaScreen JMJD2A-Tudor / H3K4me3 peptide binding | AID 504339 | Potency, µM (titrated, usually from 114 µM), for inactives: top-dose activity change, negative = inhibition, actives largely listed as inhibitors; further: potency means the concentration at half of the fitted maximal effect; on the % scale 0 is the no-effect control and ±100 the full control effect; nearly all actives have a fitted effect of over 50% in size
BAZ2B inh: blocks human BAZ2B; Q9UIF8; Potency, µM (titrated, usually from 114 µM), for the others: at the top dose activity change, negative = inhibition, most hits filed as inhibitors; AlphaScreen BAZ2B-H3K14Ac peptide displacement; 4.4% of 360,000 active; further: potency means the concentration at half of the fitted maximal effect; on the % scale 0 is the no-effect control and ±100 the full control effect; nearly all actives have a fitted effect of over 60% in size
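Complex of BAZ2B and biotin-H3K14Ac (50 nM apiece) forms over 30 min at RT, then faces library compounds up to 110 uM for another 30 min; AlphaScreen beads added, 20 min dark incubation, luminescence read.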
PI5P4K alpha inh: inhibitors of human PI5P4K alpha | P48426 | PI5P4Kalpha enzyme, ADP-Glo luminescence, 60 min; active compounds read low | AID 652105 | 1.2% of 330,000 active | max response, %; active means max response of -50% or lower; inconclusive means between -30% and -50%; inactive means -30% or higher; further: value at the top dose of about 77 µM; on the % scale 0 is the no-effect control and ±100 the full control effect
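Enzyme plus substrate dispensed, test compounds pinned in, then ATP (5 microM final) added. After 60 min at RT, ADP-Glo reagent 1 for 45 min and reagent 2 for 30 min preceded luminescence imaging.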
PLK1 PBD block: inhibitors of human PLK1 polo-box domain binding; 2.8% of 360,000 active; P53350; Potency, µM, for the others: max response, negative = inhibition, hits mostly inhibitors; Plk1 PBD binding of FITC phosphopeptide, fluorescence polarization; further: potency means the concentration at half of the fitted maximal effect; series mostly up to about 57 µM; on the % scale 0 is the no-effect control and ±100 the full control effect; nearly all actives have a fitted effect of over 65% in size
G9a inh: inhibitors of human histone lysine methyltransferase G9a; G9a H3K9 monomethylation, AlphaScreen, 2 h; Potency, µM (top dose mostly 102 µM), inactives show at the top dose activity, negative = inhibition, most hits filed as inhibitors; 8.8% of 350,000 active; Q96KQ7; AID 504332; further: potency means the concentration at half of the fitted maximal effect; on the % scale 0 is the no-effect control and ±100 the full control effect; nearly all actives have a fitted effect of over 75% in size
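Signal arises when biotinylated H3K9 peptide, once monomethylated, bridges streptavidin donor and antibody-captured acceptor beads. Enzyme at 20 nM was preincubated 15 min with test compounds; peptide 500 nM and SAM 20 uM then reacted for 2 h.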
* = called active by the depositor; ! = not active in a repeat; [ ] = another dose, or the depositor's remark. In the library only some 12% were active in any assay of this set; here they are far more common. Unless noted, the call rests on the fitted dose curve; in most records, active means well fitted curve in the direction sought with a large enough effect; inconclusive means small, poorly fitted or top-dose-only effect, or another doubt; inactive means no such curve, though single readings can be large; an effect the other way counts as inactive or inconclusive.

How did CC(C)CSc1oc(-c2ccco2)nc1S(=O)(=O)c1ccccc1 do in these assays?
HP1b chromo inh: 63%; JMJD2A Tudor inh: 4%; BAZ2B inh: -20%; PI5P4K alpha inh: inconclusive; PLK1 PBD block: -18%; G9a inh: 35µM*

Results for COc1ccc(NC(=O)CCS(=O)(=O)c2ccc3c(c2)n(C)c(=O)c(=O)n3C)cc1Cl ?
HP1b chromo inh: 30%; JMJD2A Tudor inh: -2%; BAZ2B inh: -2%; G9a inh: 2%[59 µM]

What do the screens show for `N/C(Cc1cccc2ccccc12)=N\OC(=O)c1ccc(Br)o1`?
BAZ2B inh: -33%; G9a inh: 45µM*

Results for CCSc1n[nH]c2nc3c(c(=O)n12)C1(CCCC1)Cc1ccccc1-3 ?
HP1b chromo inh: 31%; JMJD2A Tudor inh: 0%; BAZ2B inh: -6%; PI5P4K alpha inh: -7; PLK1 PBD block: 21µM*; G9a inh: 21%[0.501 µM]

How did CC(Oc1ccccc1)C(=O)Nc1nnc(S(=O)(=O)N2CCCCCC2)s1 (configuration not stated) do in these assays?
HP1b chromo inh: 47%; JMJD2A Tudor inh: 8.9µM*!; BAZ2B inh: 1.8µM*!; PI5P4K alpha inh: -4; PLK1 PBD block: -11%; G9a inh: 2.8µM*!

Results for CC(C)c1noc(-c2ccccc2OCC(=O)Nc2ccc([N+](=O)[O-])cc2)n1 ?
HP1b chromo inh: 31%; JMJD2A Tudor inh: -15%; BAZ2B inh: -11%; G9a inh: inconclusive

How did COc1ccccc1N1CCN(C(=O)c2ccc3[nH]c4c(c3c2)CC(C)CC4)CC1 (configuration not stated) do in these assays?
HP1b chromo inh: inconclusive; JMJD2A Tudor inh: inconclusive; BAZ2B inh: 40µM*; PI5P4K alpha inh: 2; PLK1 PBD block: -6%; G9a inh: inconclusive

What do the screens show for `COCCN(C(=O)c1ccc(N2CCCC2=O)cc1)c1c(N)n(Cc2ccccc2)c(=O)[nH]c1=O`?
HP1b chromo inh: 35%; JMJD2A Tudor inh: -12%; BAZ2B inh: 6%; PI5P4K alpha inh: -5; PLK1 PBD block: -13%; G9a inh: 7.9µM*

Results for COC(=O)C[C@H](NC(=O)Cn1cnc2c(SC)nc(N)nc21)C(=O)OC ?
HP1b chromo inh: 21%; JMJD2A Tudor inh: -16%; PI5P4K alpha inh: -1; PLK1 PBD block: -7%

What do the screens show for `CCCC[C@@H](C=O)NC(=O)[C@H](CC(C)C)NC(=O)OCc1ccccc1`?
G9a inh: -32%[59 µM]

What do the screens show for `O=C(CSc1nnc(-c2ccc(O)cc2)n1Cc1ccco1)c1ccccc1`?
HP1b chromo inh: 52%; JMJD2A Tudor inh: -10%; BAZ2B inh: -9%; PI5P4K alpha inh: -14; PLK1 PBD block: -9%; G9a inh: 50µM*

Results for N#Cc1nc(Nc2cc(F)cc(F)c2)c2ncn(CCCO)c2n1 ?
JMJD2A Tudor inh: -7%

What do the screens show for `COc1cc2c(OC(C)=O)c3c(c(-c4ccc5c(c4)OCO5)c2cc1OC)C(=O)OC3`?
HP1b chromo inh: inconclusive; JMJD2A Tudor inh: 89µM*!; BAZ2B inh: -5%; PI5P4K alpha inh: -8; PLK1 PBD block: -5%; G9a inh: -10%[59 µM]

Results for CC1CCCCC1NC(=O)CCNS(=O)(=O)c1cc(Br)cnc1N (configuration not stated) ?
HP1b chromo inh: 24%[57 µM]; JMJD2A Tudor inh: -2%; BAZ2B inh: -5%; PI5P4K alpha inh: 10; PLK1 PBD block: 8%
